In all, about 370,000 compounds went through this assay and about 4,100 (1.1%) were called active. Shown is part of a subset that was picked to be rich in actives. A number with no mark means an inactive call.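 Rule for the calls: active = inhibition above the mean over all tested compounds plus 3 SD (cut at about 3.6% in these data); inactive = the rest.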

The inhibition is the change of the read-out against control, counted positive when it falls.

This assay can be described thus: relief of DAX-1 repression of SF-1 activity – cell-based, luminescence, SF-1 (NR5A1), full-length DAX-1, primary screen (AID 652010).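 Note: 0% = DAX-1 cells with DMSO and 100% = cells lacking DAX-1 with DMSO.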 Conditions: HEK293T StAR-luciferase reporter, SF-1/DAX-1 repression relief; at 6.8 µM; stronger effect = higher value. (Reporter assays use an easily measured gene product as a stand-in for the process of interest.)
For the compound `COc1cc(C2CC(=O)Oc3cc(OC)c(OC)c(OC)c32)cc(OC)c1OC` (stereo unspecified), the inhibition was 0.24%. `CCOC(=O)c1cccc(NC(=O)CN(C)S(=O)(=O)c2ccc(-c3cocn3)s2)c1`: the inhibition is -0.38%. The value for `O=C(c1cnn(-c2ccc(Cl)cc2)c1)c1ccccc1O` was 6.14% (active); that for `COC(=O)c1cc(NC(=O)c2cc(C(C)(C)C)nn2Cc2cccc(C)c2)ccc1N1CCOCC1` was -0.35%; that for `O=C(Nc1nnc(-c2ccccc2F)s1)c1ccccc1F` was 0.85%. In the case of `COc1cc(/C=C/C(=O)OCC(=O)NCCCc2ccccc2)ccc1O` it was -0.2%.

Turning to `CSc1ccc(CNC(=O)C2(C)CCCN2C)cc1` (stereo unspecified), the inhibition was -0.07%. `Cc1ccc(C(=O)O/N=C(\N)c2ccccn2)cc1Cl`: the inhibition is 1.79%. The value for `CC(C)CC(=O)NC(=S)NNC(=O)c1cccc([N+](=O)[O-])c1` was -0.72%; that for `CCn1c(SCC(=O)NCC2CCCO2)nc2ccccc21` (stereo unspecified) was 0.35%; that for `O=C(Cn1[nH]c(=O)c2ccccc2c1=O)Nc1cccc(-c2nnc3n2CCCCC3)c1` was -0.2%. The value for `COc1cccc(/C=C/C(=O)Nc2ccc3c(c2)OCCO3)c1` was 5.36% (active). On to `CC(C)(C)OC(=O)NCc1cc(F)ccc1/C=C/S(=O)(=O)NCCc1ccccc1`, for which the inhibition is -0.93%. The value for `Cc1ccsc1C(=O)NCCc1ccco1` was 4.3% (active). In the case of `C/C(=N/NC(=S)Nc1ccccc1)c1ccc2c(c1)OCO2` it was 0.83%; in that of `CCCOP(=O)(c1ccc(N(C)C)cc1)C(O)c1cc(OC)c(OC)c(OC)c1` (stereo unspecified), 0.1%. Take `Cc1ccc(Cn2cc(CN3[C@@H](C)COc4cc(Br)ccc4S3(=O)=O)nn2)cc1`: the inhibition is -0.52%. In the case of `CC(C)(C)c1ccc(/C=C/C(=O)Nc2ncccn2)cc1` it was 3.9% (active). The value for `O=C(NCc1ccccc1)[C@H]1CCCN1C(=O)[C@@H]1CCCN1C(=O)c1ccc(Cl)cc1Cl` was 0.24%; that for `CCCCCCCCN1C(=O)[C@@H](CC(=O)N2CCN(C(=O)OCC)CC2)C[C@@]2(C(=O)OC)C1=C[C@H](C1CCCC1)O[C@@H]2C` was 0.13%; that for `COc1ccc(NS(=O)(=O)c2ccc(C)c(C(=O)NCC(c3cccs3)N3CCOCC3)c2)cc1` (stereo unspecified) was 1.82%. The value for `CC[C@@H](CCC(=O)N(c1ccccc1)c1ccccc1)C1CC1` was -1.2%.

Turning to `COc1ccc(CNC(=O)c2cc(C(=O)C3CC3)c[nH]2)cc1`, the inhibition is -2.24%. For `Cc1cccc(NC(=O)C[C@H]2CC[C@H]3[C@@H](COc4ccc(NC(=O)Nc5ccccc5)cc4C(=O)N3C)O2)c1`, the inhibition was 0%. On to `O=C(NCCCCCCCCCNC(=O)C(F)(F)F)C(F)(F)F`, for which the inhibition is 0.58%. In the case of `O=C(Nc1cc(-c2nc3ncccc3o2)ccc1Cl)c1ccco1` it was -1.38%; in that of `O=C(CSc1nc2ccccc2s1)N=Nc1c(O)[nH]c2ccccc12`, 0.2%; in that of `COc1cccc(/C=C2\CC3(OC(C)=O)CCCN2C3)c1` (stereo unspecified), 1.86%. The value for `CCN(CC(=O)Nc1c(F)cccc1F)C(=O)c1cnc(C)cn1` was 4.81% (active); that for `CC(=O)N1CCc2cc(S(=O)(=O)NCCC(=O)N3CCCC3)ccc21` was -1.5%.

For `CN(C(=O)c1cc2c(=O)n3ccccc3nc2s1)C1CCCCC1`, the inhibition was 8.94% (active). For the compound `Cc1ccc(-c2nc3ccccc3[nH]2)cc1N`, the inhibition was 6.54% (active). As to `CC(C)(C)c1cnnn1-c1ccc([N+](=O)[O-])cc1`, the inhibition is 0.31%. In the case of `CCCCOc1ccc(-c2nnc(-c3ccco3)o2)cc1` it was 4.13% (active).

Regarding `Cc1ccccc1C(=O)N[C@H](C(=O)N1CCC[C@H]1C(=O)NCc1ccccc1)C(C)C`, the inhibition is 0.49%.

On to `CN(CCO)c1cccc2c1S(=O)(=O)N(Cc1cn(Cc3ccc(C(F)(F)F)cc3)nn1)Cc1ccccc1O2`, for which the inhibition was -1.1%. In the case of `O=C(Cn1c(=O)sc2ccccc21)Nc1ccc2c(c1)OCCO2` it was -1.14%. Take `O=C(c1ccc(-c2ccccc2)cc1)C1CCCN(C(=O)c2cncs2)C1` (stereo unspecified): the inhibition was -0.34%. As for `Cc1ccc(C)c(NC(=O)CCS(=O)(=O)c2ccccc2)c1`, the inhibition was 0.88%. In the case of `O=C(NCc1cccs1)C1CCCN(S(=O)(=O)c2ccc([N+](=O)[O-])cc2)C1` (stereo unspecified) it was -0.52%; in that of `CSc1ccc(C=Nn2c(-c3ccc(F)cc3)n[nH]c2=S)cc1`, -1.55%. In the case of `O=C(CCSc1ccccc1)N1CCN(c2ccccc2F)CC1` it was 3.74% (active); in that of `CC(c1c[nH]c2ccccc12)c1c(-c2ccccc2)n(C)c2ccccc12` (stereo unspecified), -0.37%; in that of `Cc1ccc(NC(=O)Nc2cc(C)nn2-c2ccccc2)cc1`, -0.81%. Turning to `COc1ccc(C(=O)COC(=O)c2nn(C)c(=O)c3ccccc23)c(OC)c1`, the inhibition is 1.33%. For the compound `COc1cc(/C=N/O)ccc1OCc1ccc([N+](=O)[O-])cc1`, the inhibition was 4.6% (active). The value for `CC(OC(=O)Cc1ccc(F)cc1)C(=O)N1CCc2ccccc21` (stereo unspecified) was 0.95%. For `O=C(c1cc(COc2ccc(F)cc2F)on1)N1CCOCC1`, the inhibition is 1.39%. The value for `Cc1sc2nc(COC(=O)C(NC(=O)c3ccc(Cl)cc3Cl)C(C)C)[nH]c(=O)c2c1C` (stereo unspecified) was -0.03%. On to `CCc1c(-c2ccccc2OC)ncn1CCc1ccccc1OC`, for which the inhibition was -2.14%. The value for `Cn1c(SCC(=O)NC2CCCCC2)nnc1-c1cc2ccccc2o1` was -0.14%; that for `CCCCCN1CCCCC(NC(=O)C(C)CCC)C1=O` (stereo unspecified) was 0.06%; that for `Cn1c(SCC(=O)Nc2cccc(NC(=O)c3cccs3)c2)nnc1-c1ccncc1` was -0.42%.

As to `C=CCN1C(=O)[C@H](CC(=O)NCCCN2CCCC2=O)[C@@]2(C(=O)OCC)CCCC=C12`, the inhibition is 0.2%. In the case of `COc1cc2c(cc1OC)/C(=C/C(=O)c1ccc(NC(C)=O)cc1)NCC2`, the inhibition was -0.03%. Regarding `COC(=O)c1cccc(Cn2ccc3ccc(-c4ccc5ccn(C(=O)C6CCCCC6)c5c4)cc32)c1`, the inhibition is 0.41%.

Source of the values: PubChem BioAssay AID652010 (The Scripps Research Institute Molecular Screening Center, 2013).
